Screening data from PubChem.
In the library only some 21% were active in any assay of this set; here they are far more common.
SARS PLP yeast – SARS-CoV PLP inhibition in yeast; S. cerevisiae expressing SARS-CoV PLpro, growth rescue; Potency, µM (titrated, usually from 32.9 µM), without a hit: top-dose activity, positive = growth rescue, hits mostly activators; hit rate 0.19% among 330,000; AID 485353; calls by dose curve; also: potency is read from the fitted curve at half-maximal effect; 0% is about no effect; nearly all actives have a fitted effect of over 55% in size
NS1 function inh – inhibitors of influenza NS1 protein function; Potency, µM (top dose mostly 46.1 µM), inactives show top-dose activity, positive = more growth; AID 2326; hit rate 0.4% among 270,000; calls by dose curve; also: potency is read from the fitted curve at half-maximal effect; actives are rising curves; nearly all actives have a fitted effect of over 50% in size
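In this qHTS, NS1 from influenza A is expressed in budding yeast, where it slows growth. Cells are switched from glucose to 2% galactose medium (pH 6.0, -URA), treated with compound, and growth recovery is read at OD600.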
Pf growth 48h – P. falciparum growth inhibition at 48 hours (one generation); Potency, µM (top dose mostly 28.7 µM), for the others: at the highest dose activity change, negative = inhibition, most hits filed as inhibitors; P. falciparum luciferase growth in erythrocytes, 48 h; hit rate 5.9% among 310,000; AID 504832; also: potency is read from the fitted curve at half-maximal effect; % is scaled to controls: 0 for no effect and ±100 for the full control effect
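A one-generation exposure of luciferase-tagged malaria parasites in RPMI 1640/Albumax erythrocyte culture, 37 C and 5% CO2. Inhibition is inferred from decreased luminescence after adding detection reagent.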
Shiga inhibitor – inhibitors of Shiga toxin in Vero cells. Vero cells, Shiga toxin protein synthesis inhibition reporter. inhibition, % at 38.7 µM. hit rate 9.2% among 290,000. AID 2315; in the data active = inhibition mostly above about 28%, no sharp cut-off; inactive = mostly below about 43%; also: 0% is about no effect
Pf growth 96h – P. falciparum growth inhibition at 96 hour, primary screen for plastid delayed-death inhibitors | P. falciparum luciferase reporter growth, 96 h | hit rate 6.9% among 320,000 | Potency, µM (series often up to 28.7 µM), for inactives: at the highest dose activity change, negative = inhibition, actives largely listed as inhibitors; also: potency is read from the fitted curve at half-maximal effect; % is scaled to controls: 0 for no effect and ±100 for the full control effect
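Parasite growth measured via integrated firefly luciferase reporter in P. falciparum. Infected erythrocytes at 2% hematocrit, 0.05% parasitemia final were treated 96 hours at 37 C under 5% CO2, and luminescence was read.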
Cycloheximide cs – counter-screen for Shiga toxin inhibitors: cycloheximide protein synthesis inhibition. cell reporter, cycloheximide protein synthesis inhibition counterscreen. hit rate 12% among 300,000. max response, %; in the data active = max response mostly above about 13%, no sharp cut-off; inactive = mostly below about 14%; also: read at 38.3 µM for the half of the compounds with a filed dose; 0% is about no effect
An asterisk follows results filed as active; ? = inconclusive; . = not tested or not shown; [ ] = dose if it differs, or a comment. Unless noted, calls follow the shape of the dose curve; as a rule, active = well fitted inhibition curve with a large enough effect; inconclusive = small, poorly fitted or top-dose-only effect, or another doubt; inactive = no such curve, though single readings can be large or run the other way.

SMILES	SARS PLP yeast	NS1 function inh	Pf growth 48h	Shiga inhibitor	Pf growth 96h	Cycloheximide cs
COc1cccc(Nc2c3c(nc4c(-c5ccccc5)c(C)nn24)CCC3)c1	-25%	22%	?	4	12µM*	-5
O=S(=O)(CCC1CCCCN1)c1ccccc1 (stereo not drawn)	5%	9%	21%	-3	19%	1
CCOC(=O)C1CC=C(Cl)CC1C(=O)Nc1nccs1 (stereo not drawn)	-4%	-44%	24%	-5	?	-1
COCCn1c(C)cc(C(=O)COC(=O)c2ccc3ncsc3c2)c1C	1%	-18%	108%	110*	?	24*
O=C1/C(=C/c2ccccc2)CCC1C1CCCC1 (stereo not drawn)	4%	1%	42%	76*	36%	40*
COc1cc(NC(=O)Cc2ccc(OC)c(S(=O)(=O)N3CCOCC3)c2)c(OC)cc1Cl	-4%	-16%	?	14	15µM*	-1
O=C(CSc1n[nH]c(=O)n1Cc1ccccc1)Nc1ccc(N2CCOCC2)cc1	-2%	.	47%	.	-1%	.
COc1ccc(NS(=O)(=O)c2c(C)cc(C)cc2C)cc1	-16%	-59%	-18%	-7	4%	4
CC(O)c1nc2cc([N+](=O)[O-])ccc2n1Cc1ccccc1 (stereo not drawn)	1%	15%	13µM*	-15	-14%	-3
CCn1cc(C(=O)NCc2ccncc2)c(=O)c2cc(F)c(N3CCN(C(=O)c4ccco4)CC3)cc21	0%	-12%	6.6µM*	24	10µM*	-3
Oc1ccc(C2C(c3ccccc3)=NN=C(c3ccccc3F)N2O)c(O)c1 (stereo not drawn)	21%	6%	-15%	14	?	8
COC(=O)[C@@]1(Cc2ccc(OC)cc2)[C@H]2c3cc(C(=O)N4CCCC4)n(CCN4CCNC4=O)c3C[C@H]2CN1C(=O)c1ccccc1	6%	-2%	1.9µM*	-8	1.7µM*	-1
CCOC(=O)c1c(C)[nH]c(C)c1S(=O)(=O)N(C)CC(=O)NCc1ccc(F)cc1	-4%	5%	10%	-3	31%	-1
COc1cc(CSc2nc(-c3ccccc3)cc(=O)[nH]2)cc(OC)c1	0%	4%	16%	-4	19%	2
CC(C)(C)c1ccc(NC(=O)N2CCCN(c3c(Cl)cncc3Cl)CC2)cc1	1%	-3%	10µM*	-5	?	-3
Cc1noc(C)c1NC(=O)N(C)C[C@H]1Oc2ccc(NS(=O)(=O)c3ccc(F)cc3)cc2C(=O)N([C@H](C)CO)C[C@@H]1C	3%	.	.	.	.	.
COc1cccc(CN2C(=O)C(C)N(C(=O)c3c(F)cccc3F)c3ccccc32)c1 (stereo not drawn)	1%	-43%	9.3µM*	17	6.6µM*	3
COC(=O)CC1C(=O)NCCN1Cc1cn(-c2ccc(C)cc2)nc1-c1cccc(C)c1 (stereo not drawn)	1%	4%	?	46*	10µM*	20*
COC(=O)c1ccc(N2CCCCC2)c(N)c1	0%	1%	77%	100*	-22%	57*
CC(C)(C)c1nnc(N/N=C/c2ccc(Br)cc2)n(N)c1=O	-1%	13%	20%	64*	-13%	55*
O=C(N/N=C/C=C\c1ccccc1)c1cnccn1	0%	.	8%	38	86%	10
COc1cccc(S(=O)(=O)NCc2ccc(C(=O)N3CCN(c4ccccc4OC)CC3)cc2)c1	5%	-5%	7.4µM*	-3	?	-2
COC(=O)CC1C(=O)NCCN1C(=S)Nc1ccc(F)cc1 (stereo not drawn)	0%	2%	24%	-3	3.7µM*	-3
COc1ccc(NC(=O)c2ccc(Cc3ccc(C)cc3)o2)cc1	-68%	-31%	-22%	29	?	24*
O=C(O)C1c2ccccc2C(=O)N(Cc2ccc(F)cc2)C1c1ccncc1 (stereo not drawn)	0%	-1%	-5%	-4	0%	1
SMILES	SARS PLP yeast	NS1 function inh	Pf growth 48h	Shiga inhibitor	Pf growth 96h	Cycloheximide cs
Cc1noc2nc(-c3cccs3)cc(-c3nnc4n3CCCCC4)c12	-1%	-7%	16%	-16	12µM*	-2
O=C(O)Cc1sc(NC2CCCCC2)nc1-c1ccc(Cl)cc1	7%	15%	-23%	42*	?	54*
Cn1c(CCNC(=O)c2cccs2)nnc1SCC(=O)Nc1nc(-c2ccccc2)cs1	-5%	-7%	7.4µM*	8	14%	6
COc1ccccc1N1CCN(C(c2cc3cc(C)ccc3[nH]c2=O)c2nnnn2C2CCCC2)CC1 (stereo not drawn)	2%	-14%	?	-6	12%	-8
N#CCN(N=Nc1ccccc1)c1ccccc1	7%	-5%	10µM*	71*	0%	38*
N#C/C(=C(/O)COC(=O)c1ccc(Cl)c(S(=O)(=O)N2CCOCC2)c1)c1nc2ccccc2[nH]1	1%	?	14%	-15	-12%	13
O=C(Nc1nc(-c2cccnc2)cs1)c1ccccc1[N+](=O)[O-]	3%	3%	?	15	-14%	-1
O=C(COC(=O)c1ccc2[nH]c3c(c2c1)CCCC3)Nc1ccccc1	-9%	10%	-3%	42*	17%	16*
CC(=O)c1c(C(C)=O)c(C)n(-c2ccc(N)c(C)c2)c1C	2%	0%	-19%	-5	.	2
Cc1ccc(CNC(=O)C2CC(=O)N(c3ccc(OCC(=O)N4CCCC4)cc3)C2)cc1 (stereo not drawn)	13%	1%	-17%	28	?	-3
Cc1cc(C)c(C#N)c(Nc2ccc3c(c2)OCCO3)n1	-4%	-1%	.	-15	?	-5
COc1cc(NC(=O)c2cc3ccccc3cc2OC)ccc1NC(=O)c1cccs1	-3%	0%	-4%	-3	1%	1
COc1ccc(C2=Nn3c(nnc3-c3cccc(OC)c3OC)SC2)cc1OC	.	.	.	-17	.	5
C/C=C/c1ccc(OCCn2nnc3ccccc32)c(OC)c1	-11%	-17%	33%	25	-16%	35*
COc1cc(/C=C(\C#N)C(=O)NC2CCCCC2C)ccc1OS(=O)(=O)c1ccc(C)cc1 (stereo not drawn)	6%	6%	?	-9	?	-7
COc1ccccc1N(CC(=O)NCc1ccco1)C(=O)CCC(=O)Nc1ccccn1	-11%	4%	?	8	0%	16
COCCn1c(C)cc(C(=O)COC(=O)c2ccc(NC(=O)CC#N)cc2)c1C	-8%	1%	-38%	73*	.	40*
Nc1nnc(SCCCC(=O)c2ccccc2)s1	25%	-10%	35%	-21	23%	23*
Cc1ccc(C(=O)Nc2c[nH]c(=O)[nH]c2=O)cc1	-6%	-6%	36%	.	8%	16
Cc1ccc(CCCC(=O)O)cc1C	.	-6%	.	.	.	.
Cc1noc(/C=C/N(C)C)c1S(=O)(=O)N1CCCC(C(=O)N2CCCCC2)C1 (stereo not drawn)	8%	28%	9.3µM*	-3	-5%	-2
CCCC1=[N+](CC)CCn2c(C)ccc21	3%	4%	4.7µM*	-3	29%	-2
O=C(COc1ccccc1)c1cn(Cc2ccccc2)c2ccccc12	-8%	-2%	?	36	-3%	18*
C=CCc1ccc(O)c(-c2ccc(O)c(CC=C)c2)c1	-3%	-67%	?	27	8.3µM*	5
